In PubChem BioAssay (NCATS):
Records with an inconclusive call do not appear. Entries that show only a call come without a potency. Calls of active or inactive are those of the source. Unless noted, the call rests on the fitted dose curve; in most records, active means well fitted curve in the direction sought with a large enough effect in the repeat runs; inconclusive means weak or mixed curves; inactive means no such curve, though single readings can be large; an effect the other way counts as inactive or inconclusive. *1 amine or outer side, *2 acyl side, *3 side chain or, on linkers, in order; H or OH if unused. Where a SMILES comes first, the peptide text is derived from it. Bridges are numbered along the chain shown (N, C = ends). Roman numbers before positions name the chains, in order. [ ]: non-standard residue; d: D form. ξ: configuration not given here. Actinocin(9to1) = Cc1c2oc3c(C)ccc(C(=O)[*:1])c3nc-2c(C(=O)[*:2])c(N)c1=O; ξNMeV = CNC(C(=O)O)C(C)C; ξV = CC(C)C(N)C(=O)O; Sar = CNCC(=O)O

Molecular target: Tyrosine-protein kinase Yes (Homo sapiens) (UniProt P07947)
Assay: qHTS for small molecule inhibitors of Yes1 kinase: Primary Screen (AID 686947; active means well fitted curve in the direction sought with a large enough effect; an effect the other way counts as inactive or inconclusive; further: nearly all actives have a fitted effect of over 60% in size; further: potency means the concentration at half of the fitted maximal effect)
Details: Yes1 kinase biochemical qHTS inhibition; series mostly up to 76.9 µM
Procedure, shortened: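 Yes1 (4 nM) preincubated 20 min with compound, then 60 min room-temperature reaction with 0.1 mM ATP and 0.3 mg/mL poly(E4Y) in pH 7.5 Tris, 10 mM MgCl2. ADP measured by ADP-Glo luminescence, normalised to enzyme/no-enzyme controls.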

Chain of Tyrosine-protein kinase Yes (Homo sapiens) (P07947 whole entry, looked up): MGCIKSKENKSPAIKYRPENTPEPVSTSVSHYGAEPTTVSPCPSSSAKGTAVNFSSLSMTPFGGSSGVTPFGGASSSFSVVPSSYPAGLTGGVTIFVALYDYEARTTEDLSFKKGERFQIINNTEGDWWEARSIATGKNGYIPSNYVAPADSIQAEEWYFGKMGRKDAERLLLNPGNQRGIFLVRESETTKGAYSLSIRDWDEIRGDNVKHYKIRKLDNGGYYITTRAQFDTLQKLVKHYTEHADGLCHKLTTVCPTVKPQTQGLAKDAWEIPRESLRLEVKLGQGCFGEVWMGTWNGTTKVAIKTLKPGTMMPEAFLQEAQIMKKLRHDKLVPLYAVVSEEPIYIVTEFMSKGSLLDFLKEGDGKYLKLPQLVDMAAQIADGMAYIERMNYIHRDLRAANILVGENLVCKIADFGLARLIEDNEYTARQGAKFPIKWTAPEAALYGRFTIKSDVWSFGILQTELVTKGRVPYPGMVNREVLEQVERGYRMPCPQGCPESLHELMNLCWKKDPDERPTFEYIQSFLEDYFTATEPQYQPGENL

SMILES | Potency
COC(=O)C1=C(C)NC(C)=C(C(=O)OCCCN2CCC(c3ccccc3)(c3ccccc3)CC2)[C@H]1c1cccc([N+](=O)[O-])c1 | inactive
CN(NC(=O)CC(=O)NN(C)C(=S)c1ccccc1)C(=S)c1ccccc1 | inactive
NC(=O)Nc1cc(-c2ccc(CN3CCOCC3)c(F)c2)sc1C(=O)N[C@H]1CCCNC1 | 0.2 nM (active)
CC(NC(=O)Cc1cc(F)cc(F)c1)C(=O)NC(C(=O)OC(C)(C)C)c1ccccc1 (stereo not given) | inactive
O=C(O)CC/C=C\CC[C@H]1[C@@H](N2CCCCC2)[C@@H](O)C[C@@H]1OCc1ccc(-c2ccccc2)cc1 | inactive
CCCCCCCCCCCCCCCCCCOP(=O)([O-])OC1CC[N+](C)(C)CC1 | inactive
O=c1cc(C2=CC=CC3Sc4ccccc4SC23)oc(N2CCOCC2)c1 (stereo not given) | inactive
Cc1c2oc3c(C)ccc(C(=O)N[C@@H]4C(=O)NC(C(C)C)C(=O)N5CCC[C@H]5C(=O)N(C)CC(=O)N(C)C(C(C)C)C(=O)O[C@@H]4C)c3nc-2c(C(=O)N[C@@H]2C(=O)NC(C(C)C)C(=O)N3CCC[C@H]3C(=O)N(C)CC(=O)N(C)C(C(C)C)C(=O)O[C@@H]2C)c(N)c1=O (stereo not given in full) (I: T[ξV]P[Sar][ξNMeV] / II: T[ξV]P[Sar][ξNMeV]; ester I:1-I:C, II:1-II:C; linker I:N-II:N via Actinocin(9to1)) | inactive
CC[C@@H](C(=O)O)C1CC[C@H](C)C([C@@H](C)[C@H](O)[C@H](C)C(=O)[C@H](CC)C2O[C@]3(C=C[C@@H](O)[C@]4(CC[C@@](C)(C5CC[C@](O)(CC)[C@H](C)O5)O4)O3)[C@H](C)C[C@@H]2C)O1 (stereo not given in full) | inactive
CCC1(Cc2ccc(N)cc2)CCC(=O)NC1=O (stereo not given) | inactive
CNC1CCN(C(Cc2cccc(-c3ccncc3)c2)C(=O)c2sc3c(F)ccc(F)c3c2Cl)CC1 (stereo not given) | inactive
CCC1(O)CC2CN(CCc3c([nH]c4ccccc34)[C@@](C(=O)OC)(c3cc4c(cc3OC)N(C=O)[C@H]3[C@](O)(C(=O)OC)[C@H](OC(C)=O)[C@]5(CC)C=CCN6CC[C@]43[C@@H]65)C2)C1 (stereo not given in full) | inactive

System: not listed separately
Assay: qHTS for small molecule inhibitors of Yes1 kinase: Counter Assay (AID 686950; active means well fitted curve in the direction sought with a large enough effect; an effect the other way counts as inactive or inconclusive;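 further: no kinase present so only ADP-Glo detection of a fixed ADP amount is tested; luminescence from ADP-Glo reporting ADP in a fixed ATP and ADP mixture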)
Details: series mostly up to 76.9 µM
Procedure, shortened: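 Luminescence read-out from ADP-Glo quantifies a fixed ADP amount (0.02 mM ADP with 0.08 mM ATP) after 60 min at room temperature; signal is normalized between DMSO wells with ATP/ADP and with 0.1 mM ATP alone.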

SMILES | outcome
COC(=O)C1=C(C)NC(C)=C(C(=O)OCCCN2CCC(c3ccccc3)(c3ccccc3)CC2)[C@H]1c1cccc([N+](=O)[O-])c1 | inactive
Cc1nnc(C(C)C)n1C1CC2CCC(C1)N2CC[C@H](NC(=O)C1CCC(F)(F)CC1)c1ccccc1 (stereo not given in full) | inactive
C[C@@H]1CCN(C(=O)CC#N)C[C@@H]1N(C)c1ncnc2[nH]ccc12 | inactive
CN(NC(=O)CC(=O)NN(C)C(=S)c1ccccc1)C(=S)c1ccccc1 | inactive
CCOc1cc2ncc(C#N)c(Nc3ccc(OCc4ccccn4)c(Cl)c3)c2cc1NC(=O)/C=C/CN(C)C | inactive
NC(=O)Nc1cc(-c2ccc(CN3CCOCC3)c(F)c2)sc1C(=O)N[C@H]1CCCNC1 | inactive
CC(NC(=O)Cc1cc(F)cc(F)c1)C(=O)NC(C(=O)OC(C)(C)C)c1ccccc1 (stereo not given) | inactive
O=C(O)CC/C=C\CC[C@H]1[C@@H](N2CCCCC2)[C@@H](O)C[C@@H]1OCc1ccc(-c2ccccc2)cc1 | inactive
CCCCCCCCCCCCCCCCCCOP(=O)([O-])OC1CC[N+](C)(C)CC1 | inactive
O=c1cc(C2=CC=CC3Sc4ccccc4SC23)oc(N2CCOCC2)c1 (stereo not given) | inactive
Cc1c2oc3c(C)ccc(C(=O)N[C@@H]4C(=O)NC(C(C)C)C(=O)N5CCC[C@H]5C(=O)N(C)CC(=O)N(C)C(C(C)C)C(=O)O[C@@H]4C)c3nc-2c(C(=O)N[C@@H]2C(=O)NC(C(C)C)C(=O)N3CCC[C@H]3C(=O)N(C)CC(=O)N(C)C(C(C)C)C(=O)O[C@@H]2C)c(N)c1=O (stereo not given in full) (I: T[ξV]P[Sar][ξNMeV] / II: T[ξV]P[Sar][ξNMeV]; ester I:1-I:C, II:1-II:C; linker I:N-II:N via Actinocin(9to1)) | inactive
CC[C@@H](C(=O)O)C1CC[C@H](C)C([C@@H](C)[C@H](O)[C@H](C)C(=O)[C@H](CC)C2O[C@]3(C=C[C@@H](O)[C@]4(CC[C@@](C)(C5CC[C@](O)(CC)[C@H](C)O5)O4)O3)[C@H](C)C[C@@H]2C)O1 (stereo not given in full) | inactive
CCC1(Cc2ccc(N)cc2)CCC(=O)NC1=O (stereo not given) | inactive
CNC1CCN(C(Cc2cccc(-c3ccncc3)c2)C(=O)c2sc3c(F)ccc(F)c3c2Cl)CC1 (stereo not given) | inactive
CCC1(O)CC2CN(CCc3c([nH]c4ccccc34)[C@@](C(=O)OC)(c3cc4c(cc3OC)N(C=O)[C@H]3[C@](O)(C(=O)OC)[C@H](OC(C)=O)[C@]5(CC)C=CCN6CC[C@]43[C@@H]65)C2)C1 (stereo not given in full) | inactive

System: not listed separately
Assay: qHTS assay for small molecule agonists of the antioxidant response element (ARE) signaling pathway measured by Nrf2-dependant transcriptional activity (AID 720636);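 further: HepG2 cells with an ARE-driven luciferase reporter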
Details: ARE-luc HepG2, Nrf2 luciferase reporter, 16 h; series mostly up to 92.4 µM
Procedure, shortened: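 Cells: ARE-luc HepG2 with Nrf2-responsive luciferase. Medium contained 1% dialyzed FBS. Compound exposure lasted 16 hr at 37 C and 5% CO2, followed by ONE-Glo luciferase detection.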

SMILES | outcome
Nc1ccn([C@H]2CS[C@@H](CO)O2)c(=O)n1 | inactive
O=S(=O)(O)O | inactive
CCCCC(CC)COC(=O)CC(C(=O)OCC(CC)CCCC)S(=O)(=O)O (stereo not given) | inactive
CCOC(C)=O | inactive
O=CCCCC=O | inactive
CC1=C2[C@@H]([C@H](C)CC[C@H]2/C=C(\C)C(=O)O)[C@H](O)C1 | inactive
C[C@H]1C[C@H]2[C@@H]3CCC4=CC(=O)C=C[C@]4(C)[C@@]3(F)[C@@H](O)C[C@]2(C)[C@@]1(O)C(=O)CO | inactive
CCCCCCCC(=O)O | inactive
CC1(C)C(C=C(Cl)Cl)C1C(=O)OCc1cccc(Oc2ccccc2)c1 (stereo not given) | inactive
CC(O)CO (stereo not given) | inactive
CC1=CCC(C(C)(C)O)CC1 (stereo not given) | inactive
O=C(O)CN(CCN(CC(=O)O)CC(=O)O)CC(=O)O | inactive
O=C(O)CCC(=O)C(=O)O | inactive
CCCCC/C=C\C/C=C\CCCCCCCC(=O)O | inactive
CC(C)=O | inactive
IC(I)I | inactive
Cc1ccccc1 | inactive
CCCCCCCC/C=C\CCCCCCCC(=O)O | inactive
